Results reported in ChEMBL document CHEMBL2218924, “A broad activity screen in support of a chemogenomic map for kinase signalling research and drug discovery” (Biochem J, 2013).

Key:
[1] = target: T1, Mitogen-activated protein kinase kinase kinase 5 (Homo sapiens) (UniProt Q99683); conditions: at 10 µM
T1 sequence (whole entry): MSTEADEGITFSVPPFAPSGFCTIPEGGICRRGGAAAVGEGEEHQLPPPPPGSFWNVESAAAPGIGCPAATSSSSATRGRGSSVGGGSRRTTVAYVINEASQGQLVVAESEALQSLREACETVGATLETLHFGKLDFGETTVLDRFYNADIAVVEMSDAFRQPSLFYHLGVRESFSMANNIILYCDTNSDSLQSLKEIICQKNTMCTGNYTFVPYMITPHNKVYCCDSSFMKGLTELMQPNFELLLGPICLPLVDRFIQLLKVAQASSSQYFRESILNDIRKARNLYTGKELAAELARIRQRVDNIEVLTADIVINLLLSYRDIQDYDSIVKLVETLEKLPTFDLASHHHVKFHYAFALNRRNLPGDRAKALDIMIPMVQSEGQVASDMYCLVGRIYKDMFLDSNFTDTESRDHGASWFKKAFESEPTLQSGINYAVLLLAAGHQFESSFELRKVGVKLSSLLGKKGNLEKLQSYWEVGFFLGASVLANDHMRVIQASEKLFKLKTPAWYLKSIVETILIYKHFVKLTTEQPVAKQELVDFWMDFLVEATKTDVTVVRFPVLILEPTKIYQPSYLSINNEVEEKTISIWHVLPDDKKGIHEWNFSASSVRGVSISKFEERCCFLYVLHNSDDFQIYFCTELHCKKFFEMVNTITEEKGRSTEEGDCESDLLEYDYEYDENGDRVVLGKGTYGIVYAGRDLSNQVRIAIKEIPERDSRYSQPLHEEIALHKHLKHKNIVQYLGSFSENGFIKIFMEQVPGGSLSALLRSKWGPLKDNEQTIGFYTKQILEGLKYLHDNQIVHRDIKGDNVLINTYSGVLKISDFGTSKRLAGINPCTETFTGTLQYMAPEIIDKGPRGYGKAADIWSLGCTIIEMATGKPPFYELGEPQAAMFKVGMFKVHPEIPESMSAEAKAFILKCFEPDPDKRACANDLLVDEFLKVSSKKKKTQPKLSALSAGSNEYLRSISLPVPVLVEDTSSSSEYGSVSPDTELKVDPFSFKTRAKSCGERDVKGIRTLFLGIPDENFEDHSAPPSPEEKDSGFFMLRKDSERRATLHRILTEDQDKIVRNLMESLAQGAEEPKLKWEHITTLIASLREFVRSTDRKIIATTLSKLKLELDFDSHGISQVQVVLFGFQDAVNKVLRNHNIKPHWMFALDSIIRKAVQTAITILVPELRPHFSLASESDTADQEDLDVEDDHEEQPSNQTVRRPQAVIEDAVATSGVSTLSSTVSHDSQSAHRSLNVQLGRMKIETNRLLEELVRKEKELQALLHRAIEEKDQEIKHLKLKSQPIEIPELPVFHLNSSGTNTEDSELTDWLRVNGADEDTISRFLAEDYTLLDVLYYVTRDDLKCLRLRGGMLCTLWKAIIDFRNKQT

[2] = target: Tyrosine-protein kinase ABL2 (Homo sapiens) (UniProt P42684); conditions: at 10 µM
[3] = target: T2, Aurora kinase A (Homo sapiens) (UniProt O14965); conditions: at 1 µM
T2 sequence (whole entry): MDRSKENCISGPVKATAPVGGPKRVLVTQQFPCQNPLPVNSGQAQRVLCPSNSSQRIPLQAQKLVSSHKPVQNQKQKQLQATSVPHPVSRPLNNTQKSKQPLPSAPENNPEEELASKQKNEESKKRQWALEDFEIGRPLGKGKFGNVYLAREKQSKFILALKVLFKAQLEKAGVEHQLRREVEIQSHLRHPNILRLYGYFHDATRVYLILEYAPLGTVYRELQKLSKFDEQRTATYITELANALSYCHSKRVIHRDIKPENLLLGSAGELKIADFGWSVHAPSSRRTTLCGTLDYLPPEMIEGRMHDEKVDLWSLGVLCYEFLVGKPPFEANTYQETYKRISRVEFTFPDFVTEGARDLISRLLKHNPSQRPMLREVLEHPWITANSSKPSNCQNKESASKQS

[4] = target: T2, Aurora kinase A (Homo sapiens); conditions: at 10 µM
[5] = target: Aurora kinase B (Homo sapiens) (UniProt Q96GD4); conditions: at 1 µM
[6] = target: Aurora kinase B (Homo sapiens) (UniProt Q96GD4); conditions: at 10 µM
[7] = target: T3, Aurora kinase C (Homo sapiens) (UniProt Q9UQB9); conditions: at 1 µM
T3 sequence (whole entry): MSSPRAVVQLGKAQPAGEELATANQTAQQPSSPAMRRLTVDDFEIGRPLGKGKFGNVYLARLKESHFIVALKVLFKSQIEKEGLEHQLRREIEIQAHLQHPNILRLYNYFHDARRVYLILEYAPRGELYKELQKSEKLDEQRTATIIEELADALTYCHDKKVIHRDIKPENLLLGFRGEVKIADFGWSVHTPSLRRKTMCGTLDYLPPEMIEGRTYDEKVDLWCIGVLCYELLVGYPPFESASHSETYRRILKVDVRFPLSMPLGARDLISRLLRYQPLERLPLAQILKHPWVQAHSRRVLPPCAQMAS

[8] = target: T3, Aurora kinase C (Homo sapiens); conditions: at 10 µM
[9] = target: Protein-tyrosine kinase 6 (Homo sapiens) (UniProt Q13882); conditions: at 10 µM
[10] = target: Tyrosine-protein kinase Blk (Homo sapiens) (UniProt P51451); conditions: at 1 µM
[11] = target: Tyrosine-protein kinase Blk (Homo sapiens) (UniProt P51451); conditions: at 10 µM
[12] = target: Tyrosine-protein kinase ABL1 (Homo sapiens) (UniProt P00519); conditions: at 1 µM
[13] = target: Tyrosine-protein kinase ABL1 (Homo sapiens) (UniProt P00519); conditions: at 10 µM
[14] = target: Tyrosine-protein kinase ABL2 (Homo sapiens) (UniProt P42684); conditions: at 1 µM
[15] = target: Tyrosine-protein kinase receptor UFO (Homo sapiens) (UniProt P30530); conditions: at 1 µM
[16] = target: Tyrosine-protein kinase receptor UFO (Homo sapiens) (UniProt P30530); conditions: at 10 µM
[17] = target: Protein-tyrosine kinase 6 (Homo sapiens) (UniProt Q13882); conditions: at 1 µM
[18] = target: Tyrosine-protein kinase BTK (Homo sapiens) (UniProt Q06187); conditions: at 1 µM
[19] = target: Tyrosine-protein kinase BTK (Homo sapiens) (UniProt Q06187); conditions: at 10 µM
[20] = target: T4, Protein kinase C zeta type (Homo sapiens) (UniProt Q05513); conditions: at 1 µM
T4 sequence (whole entry): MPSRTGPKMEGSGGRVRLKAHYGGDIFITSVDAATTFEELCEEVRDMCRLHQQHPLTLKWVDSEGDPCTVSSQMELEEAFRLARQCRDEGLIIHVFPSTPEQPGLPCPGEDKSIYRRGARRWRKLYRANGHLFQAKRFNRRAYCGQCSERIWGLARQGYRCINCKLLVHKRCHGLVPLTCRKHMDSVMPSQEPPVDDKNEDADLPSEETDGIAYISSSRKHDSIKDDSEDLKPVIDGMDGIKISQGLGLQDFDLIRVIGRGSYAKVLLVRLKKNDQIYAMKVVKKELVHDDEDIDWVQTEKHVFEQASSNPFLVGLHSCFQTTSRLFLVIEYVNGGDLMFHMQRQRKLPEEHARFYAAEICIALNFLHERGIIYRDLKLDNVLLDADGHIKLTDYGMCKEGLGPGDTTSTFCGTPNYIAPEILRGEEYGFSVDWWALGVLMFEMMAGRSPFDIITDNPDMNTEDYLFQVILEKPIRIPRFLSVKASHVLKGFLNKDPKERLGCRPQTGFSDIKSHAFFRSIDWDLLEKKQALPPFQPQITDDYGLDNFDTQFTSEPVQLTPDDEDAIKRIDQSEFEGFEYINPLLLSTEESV

Protein-tyrosine kinase 6 (Homo sapiens), sequence (Q13882 whole entry, looked up): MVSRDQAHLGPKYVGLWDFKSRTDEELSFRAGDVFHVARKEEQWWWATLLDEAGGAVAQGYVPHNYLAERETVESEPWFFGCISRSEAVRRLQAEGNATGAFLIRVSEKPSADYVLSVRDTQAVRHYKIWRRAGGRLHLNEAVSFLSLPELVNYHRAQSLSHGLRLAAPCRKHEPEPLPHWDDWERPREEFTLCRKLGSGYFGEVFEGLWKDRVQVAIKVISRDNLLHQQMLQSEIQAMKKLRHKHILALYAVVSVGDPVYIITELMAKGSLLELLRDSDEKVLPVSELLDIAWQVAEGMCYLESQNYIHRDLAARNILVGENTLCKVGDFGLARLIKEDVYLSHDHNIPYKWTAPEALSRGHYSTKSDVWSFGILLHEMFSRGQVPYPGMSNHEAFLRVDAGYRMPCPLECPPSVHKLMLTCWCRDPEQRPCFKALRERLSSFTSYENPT
Tyrosine-protein kinase Blk (Homo sapiens), sequence (P51451 2-505 limits assumed): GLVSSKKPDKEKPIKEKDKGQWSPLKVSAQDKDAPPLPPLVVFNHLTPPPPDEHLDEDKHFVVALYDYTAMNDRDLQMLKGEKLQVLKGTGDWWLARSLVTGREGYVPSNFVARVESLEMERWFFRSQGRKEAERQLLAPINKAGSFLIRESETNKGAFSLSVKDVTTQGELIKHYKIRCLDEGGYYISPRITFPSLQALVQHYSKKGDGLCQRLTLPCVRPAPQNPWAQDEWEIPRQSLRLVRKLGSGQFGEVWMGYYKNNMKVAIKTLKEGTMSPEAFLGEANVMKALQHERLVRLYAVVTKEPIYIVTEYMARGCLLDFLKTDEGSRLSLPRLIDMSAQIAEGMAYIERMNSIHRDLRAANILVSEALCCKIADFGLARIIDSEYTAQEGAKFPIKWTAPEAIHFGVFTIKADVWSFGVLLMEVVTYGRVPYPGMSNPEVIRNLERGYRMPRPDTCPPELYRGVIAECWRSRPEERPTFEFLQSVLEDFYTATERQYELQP
Aurora kinase B (Homo sapiens), sequence (Q96GD4 whole entry): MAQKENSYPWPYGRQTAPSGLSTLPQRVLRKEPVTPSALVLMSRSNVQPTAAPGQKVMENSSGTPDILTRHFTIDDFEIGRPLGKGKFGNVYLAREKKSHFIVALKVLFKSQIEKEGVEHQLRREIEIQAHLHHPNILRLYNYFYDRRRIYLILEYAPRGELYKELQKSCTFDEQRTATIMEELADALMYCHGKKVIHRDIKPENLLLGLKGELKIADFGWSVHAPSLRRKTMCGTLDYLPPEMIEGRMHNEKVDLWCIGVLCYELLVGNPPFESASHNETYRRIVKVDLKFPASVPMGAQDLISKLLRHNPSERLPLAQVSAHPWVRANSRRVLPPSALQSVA
Tyrosine-protein kinase ABL1 (Homo sapiens), sequence (P00519 whole entry): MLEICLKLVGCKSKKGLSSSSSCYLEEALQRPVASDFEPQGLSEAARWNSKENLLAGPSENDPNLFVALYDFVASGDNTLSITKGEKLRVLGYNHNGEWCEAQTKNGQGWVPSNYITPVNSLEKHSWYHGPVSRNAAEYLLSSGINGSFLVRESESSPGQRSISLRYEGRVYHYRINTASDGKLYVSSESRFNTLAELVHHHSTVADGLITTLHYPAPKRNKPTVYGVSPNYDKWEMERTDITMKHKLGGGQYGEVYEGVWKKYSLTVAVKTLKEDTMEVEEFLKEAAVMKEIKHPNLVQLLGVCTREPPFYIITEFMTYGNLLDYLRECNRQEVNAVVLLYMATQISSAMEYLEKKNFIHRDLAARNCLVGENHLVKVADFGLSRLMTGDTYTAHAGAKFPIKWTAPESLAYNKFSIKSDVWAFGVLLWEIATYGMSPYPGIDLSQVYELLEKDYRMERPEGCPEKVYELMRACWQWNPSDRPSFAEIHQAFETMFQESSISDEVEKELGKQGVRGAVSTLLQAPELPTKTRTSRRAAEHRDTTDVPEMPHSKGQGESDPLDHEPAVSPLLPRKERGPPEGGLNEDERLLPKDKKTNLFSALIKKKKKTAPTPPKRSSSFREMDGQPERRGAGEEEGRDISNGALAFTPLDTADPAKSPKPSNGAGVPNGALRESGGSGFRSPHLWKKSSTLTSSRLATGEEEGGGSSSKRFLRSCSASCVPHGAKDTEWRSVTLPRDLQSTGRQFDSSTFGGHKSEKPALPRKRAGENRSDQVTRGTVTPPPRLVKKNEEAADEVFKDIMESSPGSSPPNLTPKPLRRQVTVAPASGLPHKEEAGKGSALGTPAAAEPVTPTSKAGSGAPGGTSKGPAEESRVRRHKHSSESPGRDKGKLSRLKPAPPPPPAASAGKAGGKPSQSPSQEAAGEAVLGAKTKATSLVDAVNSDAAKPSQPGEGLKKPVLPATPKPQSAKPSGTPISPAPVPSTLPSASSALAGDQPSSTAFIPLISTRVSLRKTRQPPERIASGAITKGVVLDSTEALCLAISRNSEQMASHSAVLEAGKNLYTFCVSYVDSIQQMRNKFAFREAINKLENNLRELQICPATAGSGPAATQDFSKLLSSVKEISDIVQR
Tyrosine-protein kinase ABL2 (Homo sapiens), sequence (P42684 whole entry): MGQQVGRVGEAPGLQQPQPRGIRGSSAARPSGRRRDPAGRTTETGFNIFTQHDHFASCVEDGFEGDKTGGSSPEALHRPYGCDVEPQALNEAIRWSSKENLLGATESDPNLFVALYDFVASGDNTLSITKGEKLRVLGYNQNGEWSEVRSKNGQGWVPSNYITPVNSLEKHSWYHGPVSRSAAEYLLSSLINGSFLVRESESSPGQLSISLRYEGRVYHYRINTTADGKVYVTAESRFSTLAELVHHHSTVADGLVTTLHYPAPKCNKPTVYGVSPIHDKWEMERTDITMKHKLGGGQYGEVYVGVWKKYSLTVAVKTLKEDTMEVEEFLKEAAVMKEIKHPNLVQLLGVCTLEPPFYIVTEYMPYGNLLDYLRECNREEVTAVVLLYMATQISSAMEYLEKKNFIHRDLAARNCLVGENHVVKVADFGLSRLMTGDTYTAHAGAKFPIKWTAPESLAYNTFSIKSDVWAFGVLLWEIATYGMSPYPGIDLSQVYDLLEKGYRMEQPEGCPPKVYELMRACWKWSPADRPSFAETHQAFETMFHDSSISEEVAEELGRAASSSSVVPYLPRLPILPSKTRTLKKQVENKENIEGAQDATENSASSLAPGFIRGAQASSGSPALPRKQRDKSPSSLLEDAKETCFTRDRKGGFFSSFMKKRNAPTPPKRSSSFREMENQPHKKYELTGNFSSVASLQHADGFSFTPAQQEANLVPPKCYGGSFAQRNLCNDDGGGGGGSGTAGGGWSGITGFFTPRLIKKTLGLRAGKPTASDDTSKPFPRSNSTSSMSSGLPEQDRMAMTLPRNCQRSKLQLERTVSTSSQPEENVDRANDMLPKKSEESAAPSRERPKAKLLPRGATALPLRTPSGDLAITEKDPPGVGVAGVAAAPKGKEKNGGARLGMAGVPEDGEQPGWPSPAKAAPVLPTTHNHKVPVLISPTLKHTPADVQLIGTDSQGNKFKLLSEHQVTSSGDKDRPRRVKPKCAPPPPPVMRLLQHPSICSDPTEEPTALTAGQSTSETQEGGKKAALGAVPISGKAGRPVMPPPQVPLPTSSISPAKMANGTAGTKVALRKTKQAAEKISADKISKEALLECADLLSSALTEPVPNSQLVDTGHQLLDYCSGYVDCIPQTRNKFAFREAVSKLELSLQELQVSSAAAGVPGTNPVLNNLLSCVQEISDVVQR
Tyrosine-protein kinase receptor UFO (Homo sapiens), sequence (P30530 whole entry): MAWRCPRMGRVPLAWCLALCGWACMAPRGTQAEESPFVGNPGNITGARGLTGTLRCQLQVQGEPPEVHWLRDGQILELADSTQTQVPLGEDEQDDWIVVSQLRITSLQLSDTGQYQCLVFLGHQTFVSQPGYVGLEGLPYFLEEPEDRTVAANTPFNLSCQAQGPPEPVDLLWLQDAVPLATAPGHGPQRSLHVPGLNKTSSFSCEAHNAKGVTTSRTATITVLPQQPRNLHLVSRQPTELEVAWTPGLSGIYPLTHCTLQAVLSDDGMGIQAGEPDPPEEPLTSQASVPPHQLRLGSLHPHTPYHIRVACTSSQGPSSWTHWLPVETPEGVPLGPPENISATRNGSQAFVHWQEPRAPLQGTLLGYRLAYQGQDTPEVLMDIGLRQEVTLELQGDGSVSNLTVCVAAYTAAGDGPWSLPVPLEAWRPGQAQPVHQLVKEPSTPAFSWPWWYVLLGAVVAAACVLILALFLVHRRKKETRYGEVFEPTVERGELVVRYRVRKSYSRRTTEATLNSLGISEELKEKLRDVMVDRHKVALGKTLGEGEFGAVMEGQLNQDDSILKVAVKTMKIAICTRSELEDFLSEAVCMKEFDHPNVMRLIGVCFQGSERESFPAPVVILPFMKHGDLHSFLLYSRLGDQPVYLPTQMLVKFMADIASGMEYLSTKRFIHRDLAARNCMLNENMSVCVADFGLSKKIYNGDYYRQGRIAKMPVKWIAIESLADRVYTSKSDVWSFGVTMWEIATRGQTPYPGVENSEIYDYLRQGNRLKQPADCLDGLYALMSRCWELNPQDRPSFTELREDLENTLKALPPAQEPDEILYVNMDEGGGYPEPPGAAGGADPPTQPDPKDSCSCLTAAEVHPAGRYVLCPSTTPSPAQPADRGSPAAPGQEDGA

Structure (SMILES)	residual activity [1]	residual activity [2]	residual activity [3]	residual activity [4]	residual activity [5]	residual activity [6]	residual activity [7]	residual activity [8]	residual activity [9]	residual activity [10]	residual activity [11]	residual activity [12]	residual activity [13]	residual activity [14]	residual activity [15]	residual activity [16]	residual activity [17]	residual activity [18]	residual activity [19]	residual activity [20]
COc1ccc2c(c1)/C(=C/c1cnc[nH]1)C(=O)N2	41%	47%	42%	2%	21%	0%	34%	4%	71%	81%	22%	–	–	–	–	–	–	–	–	–
c1cc(-c2cnn3cc(-c4ccc(OCCN5CCCCC5)cc4)cnc23)ccn1	84%	1%	64%	48%	18%	2%	35%	4%	7%	25%	4%	4%	-4%	12%	76%	24%	53%	69%	23%	–
O=c1[nH]c2ccccc2n1C1CCN(Cc2ccc(-c3nc4cc5[nH]cnc5cc4nc3-c3ccccc3)cc2)CC1	96%	89%	70%	92%	116%	77%	108%	86%	79%	94%	50%	114%	137%	117%	77%	64%	110%	91%	76%	109% (inactive)
C[S+]([O-])c1ccc(-c2nc(-c3ccc(F)cc3)c(-c3ccncc3)[nH]2)cc1 (configuration not stated)	105%	55%	117%	118%	102%	80%	115%	108%	7%	101%	55%	–	72%	–	122%	119%	59%	94%	–	108% (inactive)
